Tb PYK inh: qHTS of Trypanosoma Brucei Inhibitors; 0.12% of 410,000 active; TbPYK enzyme, Kinase-Glo Plus ATP luminescence, 45 min; Potency, µM (titrated, usually from 76.8 µM), for inactives: top-dose activity, negative = inhibition, usual class: inhibitors; pyruvate kinase (Trypanosoma brucei), Q57TT1; also: potency is read from the fitted curve at half-maximal effect; % is scaled to controls: 0 for no effect and ±100 for the full control effect; nearly all actives have a fitted effect of over 50% in size
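Quantitative HTS: titrated library compounds versus trypanosomal pyruvate kinase in TEA buffer (pH 7.2) containing KCl, MgCl2, BSA and Tween-20. Reactions were initiated with ADP, 130 uM final. Kinase-Glo Plus luminescence was read after 45 min at RT.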
LmPK inh: qHTS Assay for Inhibitors of Leishmania Mexicana Pyruvate Kinase (LmPK); 0.37% of 290,000 active; purified LmPK, Kinase-Glo ATP luminescence, 1 h; Q27686; Potency, µM (titrated, usually from 57.5 µM), for the others: at the highest dose activity change, negative = inhibition, usual class: inhibitors; AID 1721, 2009; also: potency is read from the fitted curve at half-maximal effect; % is scaled to controls: 0 for no effect and ±100 for the full control effect
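Screened at intermediate enzyme activity to detect both inhibitors and activators: LmPK at 0.1 nM, with a 0.5 nM enzyme column as activation reference. PEP 0.5 mM, ADP 0.1 mM; ATP detected by luminescence after 1 h.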
Giardia FBPA inh: qHTS Assay for Inhibitors of Fructose-1,6-bisphosphate Aldolase from Giardia Lamblia; AID 2451, 2010; 0.71% of 290,000 active; Potency, µM (series often up to 59.6 µM), without a hit: at the highest dose activity, negative = inhibition, actives largely listed as inhibitors; A8B2U2; purified Giardia FBPA; also: potency is read from the fitted curve at half-maximal effect; % is scaled to controls: 0 for no effect and ±100 for the full control effect; nearly all actives have a fitted effect of over 55% in size
Target sequence (A8B2U2 whole entry, looked up): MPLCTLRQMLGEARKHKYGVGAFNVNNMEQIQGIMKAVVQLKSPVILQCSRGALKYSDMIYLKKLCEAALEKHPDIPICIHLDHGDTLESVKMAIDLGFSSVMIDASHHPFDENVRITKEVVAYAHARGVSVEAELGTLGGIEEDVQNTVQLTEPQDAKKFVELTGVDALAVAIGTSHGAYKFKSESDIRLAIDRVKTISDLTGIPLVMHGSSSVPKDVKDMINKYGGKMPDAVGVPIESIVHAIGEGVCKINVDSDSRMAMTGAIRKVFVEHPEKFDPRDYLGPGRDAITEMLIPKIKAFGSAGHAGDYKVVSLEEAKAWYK
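40 nM FBPA preincubated 10 min at RT with compound (up to 57.5 uM final), then substrate plus GAPDH/TPI/NAD/arsenate coupling and diaphorase/resazurin added. Fluorescence read after 20 min at RT, 525/598 nm.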
Shiga inhibitor: A qHTS for Small Molecule Inhibitors of Shiga Toxin; Vero cells, Shiga toxin protein synthesis inhibition reporter; inhibition, % at 38.7 µM; 9.2% of 290,000 active; AID 2315, 2010; in the data active = inhibition mostly above about 28%, no sharp cut-off; inactive = mostly below about 43%; also: 0% is about no effect
RE007 growth inh: qHTS Assay for Inhibitors of the HIV-1 protein Vpr; Potency, µM (series often up to 92.2 µM), inactives show at the top dose activity change, negative = less growth, usual class: inhibitors; 0.21% of 360,000 active; AID 651644, 2012; S. pombe RE007 Vpr strain, BacTiter-Glo ATP luminescence, 24 h; active = well fitted falling curve with a large enough effect; inconclusive = small, poorly fitted or top-dose-only effect; inactive = no such curve, though single readings can be large or run the other way; also: potency is read from the fitted curve at half-maximal effect; % is scaled to controls: 0 for no effect and ±100 for the full control effect; nearly all actives have a fitted effect of over 50% in size
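Fission yeast RE007 carrying one integrated HIV-1 vpr copy, seeded at OD 0.01 in PMG+AL medium with 23 nL pinned compound. Grown 24 h at 30 degrees; viability read by BacTiter-Glo luminescence after 5 min.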
Cycloheximide cs: Cycloheximide Counterscreen for Small Molecule Inhibitors of Shiga Toxin | cell reporter, cycloheximide protein synthesis inhibition counterscreen | max response, % | 12% of 300,000 active; in the data active = max response mostly above about 13%, no sharp cut-off; inactive = mostly below about 14%; also: read at 38.3 µM for the half of the compounds with a filed dose; 0% is about no effect
* hit, by the source's call; ? = inconclusive; nt = no result given; [ ] = dose if it differs, or a comment. The entries come from a sample that favours hits as a whole. Unless noted, calls follow the shape of the dose curve; as a rule, active = well fitted curve in the direction sought with a large enough effect; inconclusive = small, poorly fitted or top-dose-only effect, or another doubt; inactive = no such curve, though single readings can be large; an effect the other way counts as inactive or inconclusive.

SMILES	Tb PYK inh	LmPK inh	Giardia FBPA inh	Shiga inhibitor	RE007 growth inh	Cycloheximide cs
CN(C)C(=S)NC(=S)Nc1ccc2ccccc2c1	-20.4%	nt	nt	nt	1.1%	nt
CC(NC(=O)COC(=O)c1cccs1)c1ccccc1 (configuration not stated)	-3.2%	-14.2%	11.5%	30.7	35.4%	11.6*
COc1ccc(-n2cccc2/C=C2/NC(=O)N(c3cccc(Cl)c3)C2=O)cc1	-12.0%	0.1%	4.3%	13.7	8.3%	21.7*
CC(=O)Nc1cccc(-c2cc(C)c3cc4c(cc3n2)OCO4)c1	-0.5%	-1.2%	-17.3%	109.0*	-5.8%	36.7*
CCCCSCCCNC(=O)c1c[nH]c2ccc(S(=O)(=O)Nc3cccc(OC)c3)cc2c1=O	0.6%	nt	nt	nt	nt	nt
CCCCOc1ccc(C(=O)Nc2ccncc2)cc1	-5.0%	-11.2%	-2.4%	94.5*	9.4%	25.9*
COc1ccc(N2CCN(C(=O)CSc3ccccc3N)CC2)cc1	-27.5%	0.2%	-6.7%	-2.6	10.7%	12.4*
O=C(OCc1ccccc1)c1ccc(Br)o1	-1.6%	-1.2%	-1.3%	27.9	-1.3%	15.6
Cc1cc(=S)n(-c2ccccc2)n1C	-20.3%	0.4%	?	39.2*	-12.1%	15.5
CCC1CN(C(=O)N2CCC(C(=O)NCCc3ccccc3Cl)CC2)c2cc(C)ccc2O1 (configuration not stated)	5.6%	nt	nt	nt	nt	nt
O=C(Cc1ccccc1)Nc1ccc(C(=O)NCc2ccccc2)cc1	4.0%	0.6%	1.5%	9.6	6.7%	5.2
Cc1ccc2cc(CN(CC3CCCO3)C(=O)Nc3ccccc3F)c3nnnn3c2c1 (configuration not stated)	-5.0%	15.0%	0.6%	83.6*	-11.6%	45.0*
Cc1oc2cc(O)ccc2c(=O)c1Oc1ccc2ccccc2c1	nt	5.5%	17.7%	38.1*	0.2%[3.69 µM]	13.1
Cc1ccc(/C=N/Nc2ncc(Cl)cc2Cl)s1	1.5%	-7.5%	-10.5%	44.0	4.5%	34.1*
COc1ccc(C2=NN(C(=O)c3ccccc3)C(c3cccc([N+](=O)[O-])c3)C2)cc1 (configuration not stated)	-0.6%	4.3%	-5.8%	-1.8	-10.7%	-3.4
CC(=O)Oc1c(Br)cc(N(C(C)=O)S(=O)(=O)c2ccccc2)c2ccccc12	-18.4%	?	28.2µM*	nt	2.1%	1.9
O=C1C(C2=NC(C(=O)O)C3C(=O)N(c4ccccc4)C(=O)C23)=C(O)c2ccccc21 (configuration not stated)	-1.5%	2.3%	-19.3%	15.4	-26.1%	-1.3
COc1ccc(CC(=O)O/N=C(\N)c2ccc(OC)cc2)cc1	-11.3%	-0.1%	1.6%	70.7*	1.1%	63.7*
C/C(=N/NC(=O)c1ccc(Br)o1)c1cccc(NC(=O)c2ccc(C)o2)c1	?	-4.4%	-6.9%	136.2*	1.1%	27.6*
O=C(CN(Cc1ccco1)C(=O)c1ccccc1F)Nc1ccccc1C(F)(F)F	-2.2%	nt	nt	nt	-6.1%	nt
O=C(Nc1nnc(CCc2ccccc2)s1)c1ccccc1	1.1%	-4.8%	-11.5%	46.0*	?	14.5*
Cc1ccc2nc3sc(C(=O)NCc4ccco4)c(N)c3cc2c1	3.1%	0.4%	-2.1%	67.8*	7.3%	23.2*
O=C(CSc1nc2ccccc2o1)Nc1nc2ccccc2s1	-0.6%	-9.1%	2.0%	48.7*	-9.2%	43.5*
NNc1nncc2ccccc12	-7.8%[33.2 µM]	nt	5µM*	nt	nt	nt
COc1cc(NC(=O)c2cccs2)c(C(=O)OCC(=O)NC(=O)NC(C)(C)C)cc1OC	2.8%	2.7%	-4.7%	-9.6	-2.8%	-0.6
SMILES	Tb PYK inh	LmPK inh	Giardia FBPA inh	Shiga inhibitor	RE007 growth inh	Cycloheximide cs
CCCCN(C)C(=O)CCC(=O)Nc1ccc2nc(N3CCOCC3)cc(C)c2c1	-0.3%	4.0%	-19.1%	19.9	1.8%	29.3*
O=C(COc1ccc(/C=N/NC(=O)c2ccccc2O)cc1)Nc1ccccc1	-7.3%	1.8%	0.6%	42.2	-1.8%	16.0
O=C(C[n+]1ccccc1)Nc1ccccc1	-1.1%	nt	nt	nt	7.1%	nt
CN(C)/C=N/c1[nH]ncc1C#N	-3.5%	0.8%	4.0%	27.8	-20.3%	-9.2
COC(=O)c1cc(S(=O)(=O)N2CCN(c3ccc(C)cc3C)CC2)cn1C	3.7%	nt	nt	nt	nt	nt
O=S1(=O)C=C(Sc2nnc(-c3ccccc3)o2)c2ccccc21	?	0.2%	-4.3%	3.8	10µM*	-5.4
O=C(Nc1cccc(F)c1)C1CCN(c2nc3ccccc3[nH]2)CC1	-0.5%[15.4 µM]	nt	nt	nt	nt	nt
COc1ccc2nc(SCC(=O)Nc3ccc4[nH]c(=O)[nH]c4c3)[nH]c2c1	1.5%	nt	nt	nt	2.8%	nt
COc1ccc(NC(C)C(=O)N/N=C/c2ccccc2OCc2ccc(Br)cc2)cc1 (configuration not stated)	0.7%	3.4%	13.2%	144.5*	3.5%	34.7*
CCOc1ccc(CN(CCc2ccc3c(c2)OCO3)Cc2cc(OC)c(OC)cc2OC)cc1	1.2%	nt	nt	nt	nt	nt
COC(=O)CNC(=O)C1(C)C=CCN1C(=O)c1ccccc1 (configuration not stated)	-4.4%	-1.7%	4.6%	94.5*	-6.5%	40.1*
CCCCCCCC/C=C\CCCCCCCC(=O)OC[C@@H](O)[C@H]1OC[C@H](O)[C@H]1O	-7.8%	nt	nt	nt	nt	nt
O=C(CSc1cn(CCNC(=O)c2cccc(C(F)(F)F)c2)c2ccccc12)Nc1ccc2c(c1)OCCO2	-6.5%	nt	nt	nt	nt	nt
COc1ccc(-c2csc(Nc3cc(C)ccn3)n2)cc1OC	-7.2%	-5.5%	10.4%	63.2*	-7.2%	51.1*
COc1ccccc1CNC(=O)c1ccc(N2CCCC2)c(NC(=O)NCc2ccc(F)cc2)c1	3.8%	nt	nt	nt	nt	nt
COC(=O)c1cccc(/C=N/NC(N)=S)c1O	-2.7%	-7.4%	-0.9%	25.5	17.8%	27.2*
O=C(Nc1ccc(Cl)cc1)Nc1ccc(-c2cnco2)cc1	-11.3%	-2.0%	-3.2%	29.2	-14.5%	19.7*
COc1cc(CC(C)N)c(OC)cc1Br (configuration not stated)	-4.9%	nt	nt	nt	nt	nt
Cc1csc(NC(=O)c2cncc(Br)c2)n1	4.2%	-7.2%	-8.5%	56.7	-15.7%	53.2*

Source: PubChem (National Center for Advancing Translational Sciences (NCATS))
